Bioassay records (PubChem)
Compounds with a hit are over-represented: about 2.7% of the library has one in this group of screens.
TRPM1 prom inh – inhibitors of MITF-dependent TRPM1 promoter reporter, primary screen, cell-based, SK-MEL-5, single point, luciferase | inhibition, % at 12.5 µM | 330,000 compounds, 0.83% hits | SK-MEL-5 TRPM1 promoter luciferase, 24 h;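 active means mean inhibition across replicates of 60% or more, whatever share of single replicates reaches that level; inconclusive means some that reach 60%, reason not given; inactive means mean inhibition across replicates below 60%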
KKLEB cytotox – cytotoxicity in KKLEB CF airway cells, primary screen, cytotoxicity control for CF NF-kB inhibitor project, cell-based, uHTS, fluorescence assay plates | KKLEB CF airway cells viability, ATPlite luminescence, overnight; hits give low values; cells stimulated with P. aeruginosa culture filtrate | activity change (cytotoxicity), % at 5 µM | 360,000 compounds, 0.36% hits | AID 602141, 2011;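 active means corrected activity change at or below -50% at 5 µM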
Peg3 promoter – Peg3 promoter-driven luciferase inhibitors, primary screen, cell-based, HeLa, luciferase luminescence. HeLa PEG-Prom luciferase reporter, overnight. inhibition, % at 20 µM. 360,000 compounds, 1.7% hits. AID 588405, 2011;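 active means inhibition of at least 50% at 20 µM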
HIF-2a block – HIF-2a reporter inhibitors, primary screen, luminescence, 786-0 RCC cells; 786-0 RCC cells HIF-2a reporter, luciferase luminescence, overnight; inhibition, % at 18.8 µM; 360,000 compounds, 0.72% hits; AID 624352, 2012;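 active means inhibition of the luminescence signal of 40% or more relative to plate controls, in a single-dose primary screen at 18.75 µM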
CF NFkB block – inhibitors of PAF-induced NF-kB signaling, primary screen, cell-based, GFP fluorescence, uHTS. 360,000 compounds, 0.86% hits. inhibition, % at 5 µM. KKLEB NF-kB-GFP reporter, GFP fluorescence overnight;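 active means at least 50% inhibition at 5 µM, scaled per plate between neutral and stimulator controls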;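 further: PAF is a Pseudomonas aeruginosa culture filtrate used as stimulus; plate controls were PAF-stimulated DMSO wells for no effect and unstimulated DMSO wells for full effect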
Shn3 3UTR inh – reduction of Shn3 3'UTR firefly luciferase signal, primary screen, Schnurri-3 inhibitor project, cell-based, Clone20 osteoblasts, set 2; 360,000 compounds, 0.52% hits; AID 588674, 2011; inhibition, % at 12.5 µM; Clone20 osteoblast Shn3 3'UTR firefly luciferase, 24 h;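 active means mean inhibition of at least 75% with every replicate also reaching 75%; inconclusive means mean inhibition at least 75% but some replicate below; inactive means mean inhibition below 75%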;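 further: 0% = median of neutral control wells and 100% = pilot-screen positive control compound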
Numbers without * were called inactive; ! = not active in a repeat.

Screening Cc1nc(SCC(=O)NCc2ccco2)c2c(C)c(C)sc2n1 returned TRPM1 prom inh 0, KKLEB cytotox -2, Peg3 promoter 8, HIF-2a block 5, CF NFkB block -3 and Shn3 3UTR inh 0.
COc1ccc(C(O)c2nc(-c3ccc4ccccc4c3)cs2)cc1 (stereo unspecified) was read as KKLEB cytotox 9, Peg3 promoter -302, HIF-2a block -291, CF NFkB block -34 and Shn3 3UTR inh -62.
Screening Cc1csc(N2CCN(c3cc4c(cc3Cl)nc(-c3ccncc3)n4CCCN3CCCC3)CC2)n1 returned TRPM1 prom inh 90*, KKLEB cytotox -7, Peg3 promoter -3, HIF-2a block 18, CF NFkB block 15 and Shn3 3UTR inh 5.
`CCCc1cc(CN(C)C(=O)c2ccc(OC3CCN(C(C)=O)CC3)c(OC)c2)[nH]n1` gave KKLEB cytotox 26, Peg3 promoter 5, HIF-2a block 6, CF NFkB block -40 and Shn3 3UTR inh -2.
Screening CC(=O)NCc1ccc(C(=O)CCl)cc1 returned TRPM1 prom inh 29, KKLEB cytotox 14, Peg3 promoter 53*, HIF-2a block 15, CF NFkB block 2 and Shn3 3UTR inh 3.
COc1ccc(-c2cc(=O)c3c(OC)c(OC)c(OC)c(OC)c3o2)cc1OC was read as TRPM1 prom inh 5, KKLEB cytotox 26, Peg3 promoter 34, HIF-2a block -3, CF NFkB block 16 and Shn3 3UTR inh -4.
`CC(c1ccc2ccccc2c1)c1ccccc1C(=O)O` (stereo unspecified) gave KKLEB cytotox -14, Peg3 promoter 2, HIF-2a block 0, CF NFkB block 14 and Shn3 3UTR inh -6.
Screening Cc1cccc(C)c1NC(=O)C1(C)CSCC(=O)N1Cc1cccs1 (stereo unspecified) returned HIF-2a block 12.
CCOc1ccc(C(=O)O/N=C(\N)c2ccccn2)cc1OCC was read as TRPM1 prom inh -39, KKLEB cytotox -1, Peg3 promoter -141, HIF-2a block -206, CF NFkB block -7 and Shn3 3UTR inh -97.
CC1=C(C(=O)Nc2ccc(C)cc2C)C(c2cccc([N+](=O)[O-])c2)n2nc(C(=O)OC(C)C)nc2N1 (stereo unspecified) was read as TRPM1 prom inh 7, KKLEB cytotox -25, Peg3 promoter 81*, HIF-2a block 20, CF NFkB block -14 and Shn3 3UTR inh 18.
Cc1cc2c(cc1C)-n1nnnc1C(N(C)Cc1ccccc1)C(=O)N2 (stereo unspecified) was read as HIF-2a block 14.
For COc1cc(NC(=O)C2=C(N3CCOCC3)/C(=C\c3ccc(Cl)cc3Cl)CC2)cc(OC)c1OC the results were TRPM1 prom inh 6, KKLEB cytotox -65*, Peg3 promoter 24, HIF-2a block 19, CF NFkB block 50 and Shn3 3UTR inh 22.
`CC[n+]1c(/C=C/c2c[nH]c3ccccc23)ccc2cc(C)ccc21` gave TRPM1 prom inh 74*.
`CCN(Cc1ccccc1)S(=O)(=O)c1ccc(C(=O)N(CCCN(C)C)c2nc3c(F)cccc3s2)cc1` gave TRPM1 prom inh 17, KKLEB cytotox -14, Peg3 promoter 1, HIF-2a block 7, CF NFkB block 20 and Shn3 3UTR inh 7.
Cc1ccc(C)c(S(=O)(=O)Nc2ccc(-n3cnnn3)cc2)c1 was read as TRPM1 prom inh -14, KKLEB cytotox -22, Peg3 promoter 11, HIF-2a block 14, CF NFkB block 9 and Shn3 3UTR inh 83*.
COC(=O)C1=C(C)NC(C)=C(C(=O)OC)C1C(=O)OCC(=O)NC1CCCCC1C (stereo unspecified) was read as KKLEB cytotox -7, Peg3 promoter -8, HIF-2a block 4, CF NFkB block 9 and Shn3 3UTR inh -3.
`O=C(O)c1ccccc1NC(=S)NC(=O)c1sc2ccccc2c1Cl` gave TRPM1 prom inh -9, KKLEB cytotox -1, Peg3 promoter -87, HIF-2a block -72, CF NFkB block 28 and Shn3 3UTR inh -9.
`COc1ccc(C=CC(=O)c2ccc(OC)c(OC)c2O)cc1OC` gave TRPM1 prom inh -11, KKLEB cytotox -1, Peg3 promoter -1, HIF-2a block -1, CF NFkB block -54 and Shn3 3UTR inh 6.
`S=C(NCCCN1CCOCC1)N1CCN(c2nc(-c3ccc(Cl)cc3)cs2)CC1` gave TRPM1 prom inh 31, KKLEB cytotox -12, Peg3 promoter 75*, HIF-2a block 6, CF NFkB block 27 and Shn3 3UTR inh 1.
CCCCN(C)c1c(C)nc2ccc(C(=O)NCCOc3ccc(OC)cc3)cn12 was read as KKLEB cytotox 0, Peg3 promoter 22, HIF-2a block -1, CF NFkB block 10 and Shn3 3UTR inh 78.
CC1OC(CC(=O)O)CC2=C1C(=O)c1c(O)cccc1C2=O (stereo unspecified) was read as TRPM1 prom inh 113*, KKLEB cytotox -105*, Peg3 promoter 100*, HIF-2a block 87*, CF NFkB block 101* and Shn3 3UTR inh 99*.
`CC1=CC(C)(C)Nc2ccc(Cc3ccc4c(c3)C(C)=CC(C)(C)N4)cc21` gave TRPM1 prom inh 12, KKLEB cytotox 11, Peg3 promoter 16, HIF-2a block 35, CF NFkB block 14 and Shn3 3UTR inh 50.
Screening COc1ccccc1-n1c(-c2ccccc2)c[n+]2c1CCc1ccccc1-2 returned TRPM1 prom inh 67*!, KKLEB cytotox -1, Peg3 promoter 12, HIF-2a block 14, CF NFkB block -14 and Shn3 3UTR inh 90*!.
CCN(CC)CCNC(=O)c1cc(-c2ccc(Br)s2)nc2ccccc12 was read as TRPM1 prom inh -11, KKLEB cytotox -8, Peg3 promoter 101*, HIF-2a block -35, CF NFkB block -2 and Shn3 3UTR inh -7.
O=C(CNC(=O)c1ccccc1)N/N=C/c1ccc([N+](=O)[O-])s1 was read as TRPM1 prom inh 63*, KKLEB cytotox 0, Peg3 promoter -25, HIF-2a block -13, CF NFkB block -5 and Shn3 3UTR inh 12.
For Cc1ccc(NC(=O)CN(C)CC(=O)Nc2cccc(F)c2)cc1S(=O)(=O)N1CCCCCC1 the results were TRPM1 prom inh 10, KKLEB cytotox -14, Peg3 promoter 59*, HIF-2a block 15, CF NFkB block -11 and Shn3 3UTR inh 19.
For O=C(Nc1ccc2ccccc2n1)c1ccccc1Cl the results were TRPM1 prom inh -74, KKLEB cytotox -6, Peg3 promoter -207, HIF-2a block -242, CF NFkB block -19 and Shn3 3UTR inh -3.
